# Screening results (PubChem)
# FBW7 activator: FBW7 E3 ligase activators, primary screen, biochemical, AlphaScreen, human | actives 0.13% (n = 650,000) | AID 1259310, 2017 | AlphaScreen FBW7–phospho-cyclin E peptide binding, activator screen | normalized activity (activation), % at 26.1 µM | F-box/WD repeat-containing protein 7 (Homo sapiens), Q969H0; in the data active = normalized activity above about 1.9%;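 note: purified mutant Fbw7 with reduced substrate affinity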
# Target sequence (Q969H0 whole entry, looked up): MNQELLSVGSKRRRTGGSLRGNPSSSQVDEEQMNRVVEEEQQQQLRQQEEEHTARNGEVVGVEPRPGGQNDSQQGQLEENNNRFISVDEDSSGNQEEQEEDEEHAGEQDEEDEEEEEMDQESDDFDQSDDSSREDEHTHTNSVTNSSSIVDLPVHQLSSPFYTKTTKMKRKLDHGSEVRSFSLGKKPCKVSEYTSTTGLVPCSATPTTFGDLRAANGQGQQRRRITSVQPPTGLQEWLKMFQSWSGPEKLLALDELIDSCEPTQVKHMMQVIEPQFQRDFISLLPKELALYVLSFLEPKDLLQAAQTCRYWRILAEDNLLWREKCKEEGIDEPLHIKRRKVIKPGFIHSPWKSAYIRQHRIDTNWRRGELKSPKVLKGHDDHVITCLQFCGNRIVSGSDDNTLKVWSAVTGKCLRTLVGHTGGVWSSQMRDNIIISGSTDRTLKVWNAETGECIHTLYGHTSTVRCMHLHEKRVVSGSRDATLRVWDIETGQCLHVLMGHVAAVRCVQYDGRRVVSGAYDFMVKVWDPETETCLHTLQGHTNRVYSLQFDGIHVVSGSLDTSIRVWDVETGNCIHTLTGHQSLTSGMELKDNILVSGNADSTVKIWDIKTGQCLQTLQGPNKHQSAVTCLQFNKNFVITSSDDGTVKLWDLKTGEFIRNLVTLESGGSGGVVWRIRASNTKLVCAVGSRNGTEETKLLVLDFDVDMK
# TEAD-YAP block: TEAD-YAP interaction inhibition, primary screen, TEAD-YAP interaction inhibitor project, luminescence, HEK-TIYL cells; TEAD-Gal4/YAP UAS-luciferase luminescence; inhibition, % at 9.12 µM; actives 1.4% (n = 640,000); AID 1259422, 2018; in the data active = inhibition above about 32%
# GPR151 activ: activators of human GPR151, primary screen, cell-based, PathHunter beta-arrestin, luminescence; G-protein coupled receptor 151 (Homo sapiens), Q8TDV0; PathHunter beta-arrestin GPR151 cells; activation, % at 11.2 µM; actives 1% (n = 650,000); AID 1508602, 2020; in the data active = activation above about 4.9%
# MITF primary: MITF inhibitors, primary screen, biochemical, AlphaScreen, human | AlphaScreen MITF homodimerization, bead proximity signal | inhibition, % at 2.6 µM | actives 0.91% (n = 650,000); in the data active = inhibition above about 50%
# Hits are given with their value; – = inactive. In the library only some 3.4% were active in any assay of this set; here they are far more common.
SMILES,FBW7 activator,TEAD-YAP block,GPR151 activ,MITF primary
Cc1ccc(S(=O)(=O)Cn2nnnc2CN2CCN(c3ccccc3)CC2)cc1,–,–,–,–
Cc1cc(C(=O)N/N=C/c2cccc([N+](=O)[O-])c2)c2ccccc2n1,–,–,–,–
NC(=O)c1ccc(-c2cccc(C(N)=O)c2)cc1,–,–,–,–
CN(C)c1cccc2c(S(=O)(=O)Nc3nccnc3-c3ccc(CO)cc3)cccc12,–,–,–,–
Nc1ccc(-c2nc3cc(N)ccc3o2)cc1,–,49,–,–
COc1ccccc1C(=O)Nc1cccc(N2CCC(NCCc3cccs3)CC2)c1,–,51,–,–
COCCCNc1nccn2c(-c3cccc(OC(F)(F)F)c3)cnc12,–,40,–,–
CC(C)NC1CCCc2c1[nH]c1ccc([N+](=O)[O-])cc21 (stereo not drawn),–,49,–,–
O=C(O)c1ccc([N+](=O)[O-])c2c1NC(c1ccc([N+](=O)[O-])cc1)C1CC=CC21 (stereo not drawn),–,–,–,85
CCc1ccc(C2C3=C(Nc4c2c(=O)[nH]c(=O)n4CCOC)c2ccccc2C3=O)cc1 (stereo not drawn),–,43.5,–,–
COc1ccc(CNCc2ccccc2)cc1OC,–,–,–,–
CCOC(=O)N1CCc2c(sc(NC(=O)CCOc3ccccc3)c2C#N)C1,–,38,–,–
CCN1CCN(CC(=O)c2cc(C)n(-c3cccc(C(F)(F)F)c3)c2C)CC1,–,–,–,63
Cc1ccc(NC(=S)N(Cc2ccccc2)Cc2cccs2)cc1C,–,57.0,–,–
O=C1NC(=S)S/C1=C/c1ccc[nH]1,–,49,–,–
Cc1cc(C)n(-c2nc(-c3ccc(Br)cc3)cs2)n1,–,–,–,–
Cc1cc(/C=C(\C#N)C(=O)N2CCOCC2)c(C)n1-c1ccccc1,–,71,–,–
Cc1c(C(=O)NCc2ccccc2Cl)oc2ccc(S(=O)(=O)N3CCOCC3)cc12,2.4,–,–,–
COc1ccc(NC(=O)C2C3C4CCC(C4)C23)cc1 (stereo not drawn),–,–,–,–
COc1ccc2nc(NC(=O)c3nn(C)cc3C)sc2c1,3.6,–,–,–
O=c1oc2ccc3ccccc3c2cc1-c1cn2c(n1)sc1cc(Cl)ccc12,–,–,–,–
O=[N+]([O-])c1ccc(N/N=C/C2=COCCO2)cc1,–,–,–,–
NC(=O)c1ccc(Nc2cc(-c3cccc(Nc4ccccc4)c3)ccn2)cc1,–,–,–,–
COc1ccc(/C(O)=C2/C(=O)C(=O)N(Cc3cccnc3)C2c2ccc(C(C)(C)C)cc2)cc1 (stereo not drawn),–,–,–,–
COc1ccccc1-c1ccnc(Nc2ccc(S(N)(=O)=O)cc2)n1,–,34,–,68
SMILES,FBW7 activator,TEAD-YAP block,GPR151 activ,MITF primary
O=C(Cn1ccc(=NCc2ccccc2)cc1)c1ccc(I)cc1,–,66,–,–
COC(=O)c1sc2nc3c(c(-c4cccs4)c2c1N)CCC3,–,–,–,–
CCN1C(=O)CC(C(=O)Nc2ccc(Br)cc2)SC1=Nc1ccc(OC)cc1 (stereo not drawn),–,34,–,–
Cc1ccc(NC(=O)c2sc3ncnc(N4CCN(c5ccccc5F)CC4)c3c2C)c(Br)c1,2.0,–,–,–
COc1cc(C(=O)Nc2ccc(-c3cn4ccc(C)cc4n3)cc2)cc(OC)c1OC,–,–,–,–
Nc1c(C(=O)N2CCOCC2)sc2nc(-c3ccccc3)cc(C(F)(F)F)c12,2.8,–,–,–
COc1ccccc1-c1ocnc1C(=O)Nc1ccccc1C(=O)N1CCCC1,–,–,–,–
O=C(c1ccc(N2CCOCC2)nc1)N1CCSCC1,–,–,–,–
Cc1cccc(Nc2nc3nonc3nc2Nc2ccccc2I)c1,–,86.5,–,–
Cc1cccc(Oc2c(C(F)(F)F)oc3cc(OC(=O)c4ccco4)ccc3c2=O)c1,–,–,–,–
COc1ccc(C(=O)c2ccc(OC)c(N)c2)cc1N,–,36,–,–
Cn1cc(-c2ccc3cnc(Nc4ccc(-n5cnc(C(C)(C)C)n5)cc4)nc3c2)cn1,–,–,–,–
CCCOc1ccc(CNC(=O)Nc2cccs2)cc1,–,–,–,–
CCc1ccc(OCC(=O)NCCOC)cc1,–,–,–,–
Cc1nc2cc(-c3nc4ccccc4s3)ccc2n1-c1ccccc1,–,59,–,–
COc1cccc(C(=O)N2N=C(C(F)(F)F)CC2(O)C2CCCCC2)c1 (stereo not drawn),–,–,–,–
CC1=NN(c2cccc(Cl)c2)C(=O)/C1=C/c1cc2c(cc1Cl)OCO2,–,–,–,–
CCCc1oc2ccc(NS(=O)(=O)c3ccc(C)cc3)cc2c1C(=O)OCC,–,57,–,–
Cc1ccc(S(=O)(=O)N2CCC(C(=O)N3CCCC(C(F)(F)F)C3)CC2)cc1 (stereo not drawn),–,–,–,–
COc1ccc(CCNC(=O)c2c[nH]c3ccc(S(=O)(=O)N4CCc5ccccc54)cc3c2=O)cc1OC,–,35,–,–
CC(Nc1ncnc2ccc(Br)cc12)c1ccccc1 (stereo not drawn),–,33.6,–,–
O=[N+]([O-])C1=C(Nc2ccc(Cl)c(Cl)c2)CS(=O)(=O)C1,–,–,–,–
O=S(=O)(Nc1cccc(N2CCC(NCCc3ccco3)CC2)c1)c1ccc(F)cc1,–,–,–,61
COc1cccc(N2C(=O)CN(C(=O)c3ccc(-n4cccn4)cc3)CC2C)c1 (stereo not drawn),–,–,–,–
O=C(NC1CC1)c1ccc(-c2nc(NCc3nc4ccccc4[nH]3)c3ncn(C4CCCCC4)c3n2)cc1,–,44.8,–,–
SMILES,FBW7 activator,TEAD-YAP block,GPR151 activ,MITF primary
COc1cc(OC)c(OC)cc1CN1CCN(c2ccc(F)cc2)CC1,–,–,–,–
C=CCNC(=O)c1ccccc1N(Cc1ccccc1)S(=O)(=O)c1ccc(OC)cc1,–,55,–,–
CCOc1ccc(/C=N/NC(=O)c2ccc(F)cc2)cc1,–,–,–,–
O=C(Nc1nc2ccccc2s1)c1ccc(N2C(=O)CCC2=O)cc1,–,–,–,–
COc1ccc(C(=O)Nc2cccc(OC(=O)c3cc(S(=O)(=O)N4CCOCC4)ccc3Cl)c2)cc1,–,55,–,–
N#Cc1ccccc1S(=O)(=O)Nc1ccccc1C(=O)O,–,–,–,–
NC(=O)Cn1cc(CN2CCN(Cc3ccccc3)C(CCO)C2)c2ccccc21 (stereo not drawn),–,–,–,–
COC(=O)c1nn(-c2ccc(-c3ccccc3)cc2)cc1O,–,81.1,–,–
Cc1ccc(-c2cccc3cnc(Nc4cccc(C(=O)N5CCN(C)CC5)c4)nc23)cn1,–,33.1,–,–
CCOc1cc(NC(=O)c2ccccn2)c(OCC)cc1NC(=O)CC,–,–,–,–
Oc1cccc(/C=N/NC(=S)NCCN2CCOCC2)c1O,–,–,–,106.2
COc1cccc(C2C3=C(CC(c4ccccc4)CC3=O)Nc3ccccc3N2C(=O)C2CC2)c1 (stereo not drawn),–,–,–,–
COCCNCCOCCOc1cccc(Cl)c1Cl,–,–,–,–
O=C(Nc1ccnn1C1CCN(Cc2cccc3c2oc2ccccc23)CC1)C1CC1,–,–,–,–
